Data taken from PubChem BioAssay (Tox21).
Records with an inconclusive call do not appear. Active and inactive are the calls of the source. Unless noted, the call rests on the fitted dose curve; in most records, active means well fitted curve in the direction sought with a large enough effect in the repeat runs; inconclusive means weak or mixed curves; inactive means no such curve, though single readings can be large; an effect the other way counts as inactive or inconclusive.

Assays:
[1] = qHTS assay to identify small molecule antagonists of the estrogen related receptor (ERR) signaling pathway from Tox21 library - cell viability counter screen (AID 1224834); further: nearly all actives have a fitted effect of over 30% in size
Summary of the method: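 ERR reporter cells were plated 6 h before compound addition, then exposed to test compounds in DMSO for 17.5 h at 37 C. Viability was read as CellTiter-Fluor fluorescence after a 30-minute incubation at 37 C.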

[2] = qHTS assay to identify small molecule antagonists of the constitutive androstane receptor (CAR) signaling pathway - cell viability counter screen (AID 1224837); further: series mostly up to about 92 µM; nearly all actives have a fitted effect of over 45% in size
Summary of the method: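 HepG2 cells stably expressing hCAR and a CYP2B6-2.2kb reporter were plated and pre-incubated 4 hr at 37 C/5% CO2, then given compounds at 15 concentrations plus 50 nM CITCO (final). After 23 hr, viability was read by CellTiter-Fluor fluorescence.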

[3] = qHTS assay to identify small molecule antagonists of the estrogen related receptor signaling pathway with the pleiotropic PPARgamma coactivator (PGC) from Tox21 10K library - cell viability counter screen (AID 1224840; active means well fitted cell-killing curve with a large enough effect in the repeat runs, not every such curve was filed as active; further: nearly all actives have a fitted effect of over 40% in size)
Summary of the method: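 PGC/ERR cells were seeded at 2,000 cells/well and left 6 hours at 37 C/5% CO2 before pin-tool addition of compounds in DMSO. After 17.5 hours at 37 C, CellTiter-Fluor was added and fluorescence read 30 minutes later.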

[4] = target: Thyrotropin receptor (Homo sapiens) (UniProt P16473); test: qHTS assay to identify small molecule agonists of the thyroid stimulating hormone receptor (TSHR) signaling pathway (AID 1224843; calls by dose curve; further: nearly all actives have a fitted effect of over 45% in size; further: potency means the concentration at half of the fitted maximal effect)
Summary of the method: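 HEK293 cells stably bearing the thyrotropin receptor were plated at 800 cells/well and challenged with compound (30 min, RT). Accumulated cAMP was quantified via cAMP-d2 competing for cryptate-tagged antibody.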

[5] = qHTS assay to identify small molecule agonists of the constitutive androstane receptor (CAR) signaling pathway - cell viability counter screen (AID 1224836); further: series mostly up to about 92 µM; nearly all actives have a fitted effect of over 45% in size
Summary of the method: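 Cells were seeded and incubated 4 hrs. Compounds were added across 15 concentrations together with PK11195 at 0.75 uM final. Plates were incubated 23 hrs at 37 C. CellTiter-Fluor was added and fluorescence measured.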

[6] = target: Nuclear receptor subfamily 1 group I member 3 (Homo sapiens) (UniProt Q14994); test: qHTS assay to identify small molecule antagonists of the constitutive androstane receptor (CAR) signaling pathway (AID 1224838); further: nearly all actives have a fitted effect of over 40% in size
Summary of the method: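 HepG2 cells stably co-transfected with hCAR and a CYP2B6-2.2kb luciferase reporter were seeded 4 h before compound addition at 15 concentrations. Cells were stimulated with 50 nM CITCO (final) for 24 h at 37 C; luciferase luminescence was then read.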

[7] = target: Nuclear receptor subfamily 1 group I member 3 (Homo sapiens) (UniProt Q14994); test: qHTS assay to identify small molecule agonists of the constitutive androstane receptor (CAR) signaling pathway (AID 1224839); further: nearly all actives have a fitted effect of over 15% in size; further: potency means the concentration at half of the fitted maximal effect;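 on activation: HepG2 cells stably carrying human CAR and a CYP2B6 luciferase reporter; series mostly up to about 92 µM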
Summary of the method: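 Cells were plated and incubated 4 hrs, then dosed with compounds at 15 concentrations. PK11195 was added to 0.75 uM final. After 24 hrs at 37 C, luciferase luminescence was measured.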

[8] = qHTS assay to identify small molecule antagonists of the estrogen related receptor signaling pathway with the pleiotropic PPARgamma coactivator (PGC) from Tox21 10K library (AID 1224841; call rule not given here; further: actives are mostly falling curves and most rising ones were filed inactive; nearly all actives have a fitted effect of over 50% in size; further: potency means the concentration at half of the fitted maximal effect)
Summary of the method: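 PGC/ERR reporter cells were seeded at 2,000 cells/well and held 6 hours at 37 C/5% CO2 before pin-tool addition of compounds in DMSO. After 18 hours at 37 C, One-Glo was added and luminescence read after 30 minutes at room temperature.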

[9] = qHTS assay to identify small molecule agonists of the estrogen related receptor signaling pathway with the pleiotropic PPARgamma coactivator (PGC) from Tox21 10K library (AID 1224842); further: nearly all actives have a fitted effect of over 15% in size
Summary of the method: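 Luminescence from One-Glo (30 min, room temperature) measured after PGC/ERR cells had 18 h at 37 C with pinned compound (23 nL in DMSO). Cells had been seeded at 2,000 per well and pre-incubated 6 h.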

[10] = target: Luciferin 4-monooxygenase (Photinus pyralis) (UniProt P08659); test: qHTS assay to identify small molecule inhibitors of firefly luciferase (AID 1224835); further: nearly all actives have a fitted effect of over 25% in size; further: potency means the concentration at half of the fitted maximal effect
Summary of the method: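 Inhibition of purified Photinus luciferase is measured by luminescence. Substrate levels (D-luciferin, ATP) sit at their KM values. Each compound is tested in a concentration series.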
On the % scale 0 is the no-effect control and ±100 the full control effect.

Chain of Luciferin 4-monooxygenase (Photinus pyralis) (P08659 whole entry, looked up): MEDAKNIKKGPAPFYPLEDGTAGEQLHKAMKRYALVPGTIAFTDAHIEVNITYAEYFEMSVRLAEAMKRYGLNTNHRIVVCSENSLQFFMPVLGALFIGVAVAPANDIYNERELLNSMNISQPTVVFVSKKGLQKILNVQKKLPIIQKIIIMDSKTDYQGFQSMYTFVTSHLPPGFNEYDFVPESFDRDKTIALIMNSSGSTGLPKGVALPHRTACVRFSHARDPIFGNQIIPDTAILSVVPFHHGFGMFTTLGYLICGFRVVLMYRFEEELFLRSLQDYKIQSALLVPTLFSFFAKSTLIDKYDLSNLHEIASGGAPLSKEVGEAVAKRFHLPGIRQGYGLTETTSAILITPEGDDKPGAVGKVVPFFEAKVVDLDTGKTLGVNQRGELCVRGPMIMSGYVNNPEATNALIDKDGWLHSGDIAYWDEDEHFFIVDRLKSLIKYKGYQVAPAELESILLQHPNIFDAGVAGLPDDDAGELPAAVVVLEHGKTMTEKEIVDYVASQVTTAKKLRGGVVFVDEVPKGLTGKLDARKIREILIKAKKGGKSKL
Chain of Thyrotropin receptor (Homo sapiens) (P16473 whole entry, looked up): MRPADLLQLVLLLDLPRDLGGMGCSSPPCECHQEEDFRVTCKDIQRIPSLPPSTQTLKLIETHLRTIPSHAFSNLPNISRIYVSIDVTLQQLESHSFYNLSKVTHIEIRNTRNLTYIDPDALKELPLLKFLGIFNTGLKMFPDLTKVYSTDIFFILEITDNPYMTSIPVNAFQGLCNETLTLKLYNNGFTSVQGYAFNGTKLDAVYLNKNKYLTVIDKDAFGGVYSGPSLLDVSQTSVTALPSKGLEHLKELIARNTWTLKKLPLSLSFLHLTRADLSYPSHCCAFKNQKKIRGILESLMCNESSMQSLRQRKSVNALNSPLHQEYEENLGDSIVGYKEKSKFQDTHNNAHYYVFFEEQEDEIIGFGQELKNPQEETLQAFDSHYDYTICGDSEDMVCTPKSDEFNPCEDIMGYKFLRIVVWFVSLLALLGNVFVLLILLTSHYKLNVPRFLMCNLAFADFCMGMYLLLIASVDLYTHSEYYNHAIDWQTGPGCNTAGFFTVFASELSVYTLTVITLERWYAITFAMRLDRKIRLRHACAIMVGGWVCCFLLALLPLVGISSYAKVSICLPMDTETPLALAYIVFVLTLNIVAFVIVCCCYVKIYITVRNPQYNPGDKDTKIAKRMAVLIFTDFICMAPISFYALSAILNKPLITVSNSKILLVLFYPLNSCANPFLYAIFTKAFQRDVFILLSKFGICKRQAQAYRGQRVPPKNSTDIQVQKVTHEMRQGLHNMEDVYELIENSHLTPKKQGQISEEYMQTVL
Chain of Nuclear receptor subfamily 1 group I member 3 (Homo sapiens) (Q14994 whole entry, looked up): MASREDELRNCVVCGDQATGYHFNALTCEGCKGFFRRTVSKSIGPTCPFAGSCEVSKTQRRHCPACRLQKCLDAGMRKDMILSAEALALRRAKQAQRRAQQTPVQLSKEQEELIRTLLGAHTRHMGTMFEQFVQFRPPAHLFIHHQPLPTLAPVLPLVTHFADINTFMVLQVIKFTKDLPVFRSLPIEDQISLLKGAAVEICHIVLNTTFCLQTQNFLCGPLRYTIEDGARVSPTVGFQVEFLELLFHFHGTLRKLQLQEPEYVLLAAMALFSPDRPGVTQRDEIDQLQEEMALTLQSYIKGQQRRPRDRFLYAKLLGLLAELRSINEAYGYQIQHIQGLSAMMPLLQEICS

CCCCCCOc1ccccc1C(N)=O
inactive: Potency [1] | Potency [2] | outcome [3] | Potency [4]

O=C(OCC(O)CO)c1ccccc1Nc1ccnc2c(C(F)(F)F)cccc12 (centres undefined)
inactive: Potency [5] | Potency [2] | outcome [6] | Potency [7] | Potency [4]

CCCCCCCCCCl
inactive: Potency [1] | Potency [2] | outcome [3] | Potency [8] | outcome [9] | Potency [4]

CC(CN)CC(C)(C)CCN (centres undefined)
inactive: Potency [10] | outcome [6] | Potency [7] | outcome [3] | Potency [4]

COc1cc(N)ccc1C
active: Potency [8] 1.52 µM
inactive: Potency [10] | Potency [5] | Potency [2] | outcome [6] | outcome [3] | outcome [9] | Potency [4]

NCCN1CCOCC1
inactive: Potency [1] | Potency [5] | Potency [2] | outcome [3] | Potency [4]

COc1ccc(-c2cc(=O)c3c(O)cc(O[C@@H]4O[C@H](CO[C@@H]5O[C@@H](C)[C@H](O)[C@@H](O)[C@H]5O)[C@@H](O)[C@H](O)[C@H]4O)cc3o2)cc1O
inactive: Potency [5] | Potency [2] | outcome [3] | Potency [8] | outcome [9]

CC(N)C(=O)OC(C)(C)Cc1ccc(Cl)cc1 (centres undefined)
inactive: Potency [10] | Potency [2] | outcome [6] | Potency [7] | Potency [4]

CC(=O)Nc1cccc(C)c1
inactive: Potency [5] | outcome [3] | Potency [4]

CC(=O)OC(C)OC(=O)C(C)c1ccc(-c2ccccc2)c(F)c1 (centres undefined)
inactive: Potency [1] | Potency [5] | Potency [7] | Potency [4]

CCCCOC(=O)c1ccccc1
inactive: Potency [5] | outcome [3] | Potency [8] | outcome [9] | Potency [4]

Cc1[nH]cnc1-c1ccc(Cl)cc1
inactive: Potency [1] | Potency [5] | Potency [2] | outcome [6] | outcome [3] | Potency [4]

CCOCCOC(=O)/C=C/c1ccc(OC)cc1
inactive: Potency [1] | Potency [5] | Potency [2] | outcome [6] | Potency [4]

O=C(NCCc1c[nH]c2ccccc12)c1cccnc1
inactive: Potency [1] | Potency [2] | Potency [4]

CC(COC(C)(C)C)OCCCO (centres undefined)
inactive: Potency [10] | Potency [5] | outcome [6] | Potency [7] | Potency [8] | outcome [9] | Potency [4]

c1ccc2c(c1)ccc1c3ccccc3ccc21
inactive: Potency [1] | Potency [2] | outcome [6] | outcome [3] | Potency [4]

N[C@@H](CCC(=O)Nc1ccc([N+](=O)[O-])cc1)C(=O)O
inactive: Potency [10] | outcome [6] | Potency [7] | outcome [3] | Potency [8] | outcome [9] | Potency [4]

O=C(c1ccc(O)cc1)c1ccc(O)c(O)c1O
active: Potency [10] 63.5 µM
inactive: outcome [6] | outcome [3] | Potency [8] | outcome [9]

CC(C)NCC(O)COc1cccc2[nH]ccc12 (centres undefined)
inactive: Potency [1] | Potency [5] | Potency [2] | outcome [6] | outcome [3] | Potency [4]

O=C(/N=N/C(=O)OCc1ccccc1)OCc1ccccc1
active: Potency [7] 54.5 µM | Potency [4] 24.3 µM
inactive: Potency [1] | Potency [2] | outcome [6] | outcome [3]

Nc1ccc2cc(S(=O)(=O)O)cc(O)c2c1
inactive: Potency [5] | Potency [2] | outcome [6] | Potency [7] | Potency [8] | outcome [9]

N[C@@H](CCC(=O)N[C@@H](CS)C(=O)NCC(=O)O)C(=O)O
inactive: viability change, negative = cytotoxic [1] 0.69% [at 19 µM] | viability change, negative = cytotoxic [5] 2.39% [at 19 µM] | activity change, negative = cytotoxicity [2] 7.5% [at 19 µM] | activation [4] 2.71% [at 19 µM]

Cc1ccc2ccc(Cl)cc2n1
inactive: Potency [1] | Potency [5] | Potency [7] | outcome [3] | Potency [4]

Nc1cccc(O)c1
inactive: Potency [10] | Potency [5] | Potency [2] | outcome [6] | Potency [7] | outcome [3] | Potency [4]

O=C(OCC1(COC(=O)c2cccnc2)CCCC(COC(=O)c2cccnc2)(COC(=O)c2cccnc2)C1O)c1cccnc1
inactive: Potency [10] | Potency [5] | Potency [2] | outcome [6] | Potency [7] | outcome [3] | Potency [4]

CC(C)C(=O)OCCc1ccccc1
inactive: Potency [1] | Potency [5] | Potency [4]

C#CC(C)N(C)C(=O)Nc1ccc(Cl)cc1 (centres undefined)
inactive: Potency [2] | outcome [6] | outcome [3] | Potency [8] | outcome [9]
active: Potency [10] 63.2 µM

O=S(=O)(O)c1cc(O)c2ccc(Nc3ccccc3)cc2c1
active: Potency [10] 17.8 µM
inactive: Potency [5] | outcome [6] | Potency [7] | outcome [3]

CCN(CC)CC(=O)Nc1c(C)cccc1C
inactive: Potency [1] | Potency [2] | outcome [3] | Potency [8] | outcome [9] | Potency [4]

C[C@@H]1O[C@@H](O[C@@H]2[C@@H](O)[C@H](OCCc3ccc(O)c(O)c3)O[C@H](CO[C@@H]3O[C@H](CO)[C@@H](O)[C@H](O)[C@H]3O)[C@H]2OC(=O)/C=C/c2ccc(O)c(O)c2)[C@H](O)[C@H](O)[C@H]1O
inactive: Potency [5] | Potency [2] | outcome [6] | Potency [7] | outcome [3]

Cc1ccccc1C(=O)Nc1ccc(C(=O)N2CCCC(N(C)C)c3ccccc32)cc1 (centres undefined)
inactive: Potency [10] | Potency [5] | Potency [2] | outcome [3] | Potency [4]
